# From the supplement of paper PMC3545927
# The list shows a part of the results. The hit rate among all sequences tested is not known here.
# B1: HC2304 (peptide)
# chain: CAIVPCHRPSAGNASASA
# B2: HC778 (peptide)
# chain: CAGKSTKVPAAGNASASA
# B3: HC1966 (peptide)
# chain: CAEMTTPCSGAGNASASA
# B4: HC1365 (peptide)
# chain: CASSEANAEDAGNASASA
# B5: HC1090 (peptide)
# chain: CAVAGALVAFAGNASASA
# B6: FS-2705 (peptide)
# chain: CARLKRFSMVAGNASASA
# B7: FS-1750 (peptide)
# chain: CARLTRSNSKAGNASASA
# B8: FS-2277 (peptide)
# chain: CARLKRSPDKAGNASASA
# B9: FS-3235 (peptide)
# chain: CARSGRVVGSAGNASASA
# B10: FS-2093 (peptide)
# chain: CARSYRGISSAGNASASA
# B11: HC291 (peptide)
# chain: CAHIDLLVGSAGNASASA
# B12: FS-2379 (peptide)
# chain: CARSKRDVGSAGNASASA
# B13: FS-3083 (peptide)
# chain: CARSKRDISSAGNASASA
# B14: HC1334 (peptide)
# chain: CALATRSFGSAGNASASA
# B15: FS-2405 (peptide)
# chain: CARSKKIFGSAGNASASA
# B16: FS-1989 (peptide)
# chain: CARAGRDVGSAGNASASA
# B17: FS-1868 (peptide)
# chain: CARSKRDGSEAGNASASA
# B18: FS-2380 (peptide)
# chain: CARSKRRKYSAGNASASA
# B19: HC2547 (peptide)
# chain: CASTPCSAFLAGNASASA
# B20: HC1380 (peptide)
# chain: CAQKLPINALAGNASASA
# B21: HC1209 (peptide)
# chain: CAGDFHYVTGAGNASASA
# B22: HC60 (peptide)
# chain: CATTPPSGSWAGNASASA
# B23: HC397 (peptide)
# chain: CASYANGSGPAGNASASA
# B24: HC2294 (peptide)
# chain: CADKEVVTSTAGNASASA
# B25: HC1506 (peptide)
# chain: CAGENCGYRRAGNASASA
# B26: FS-1148 (peptide)
# chain: CAPLRRSKRRAGNASASA
# B27: FS-804 (peptide)
# chain: CAIRSRVLREAGNASASA
# B28: FS-2858 (peptide)
# chain: CAALKRPVEQAGNASASA
# B29: FS-444 (peptide)
# chain: CAIRSALKRPAGNASASA
# B30: FS-1445 (peptide)
# chain: CAALKRSKRRAGNASASA
# B31: FS-1666 (peptide)
# chain: CAAERRSVIRAGNASASA
# B32: FS-3 (peptide)
# chain: CAAEVRSKRRAGNASASA
# B33: HC1207 (peptide)
# chain: CAIRQVGDFHAGNASASA
# B34: HC140 (peptide)
# chain: CAEVVPSTWVAGNASASA
# B35: HC1533 (peptide)
# chain: CAESAGVQEDAGNASASA
# B36: HC305 (peptide)
# chain: CAQLFTFSPRAGNASASA
# B37: HC248 (peptide)
# chain: CASIFLLALLAGNASASA
# B38: HC434 (peptide)
# chain: CAGNWFGCTWAGNASASA
# B39: FS-1943 (peptide)
# chain: CARAHRSVLAAGNASASA
# B40: HC1428 (peptide)
# chain: CAAVTHINSVAGNASASA
# B41: FS-1099 (peptide)
# chain: CATRARSLRFAGNASASA
# B42: FS-1240 (peptide)
# chain: CANRKRSKRRAGNASASA
# B43: FS-773 (peptide)
# chain: CAFRSRSKRRAGNASASA
# B44: FS-3137 (peptide)
# chain: CASRKRSFFRAGNASASA
# B45: FS-1239 (peptide)
# chain: CANRKRNKKQAGNASASA
# B46: FS-774 (peptide)
# chain: CAFRSRSLREAGNASASA
# B47: FS-96 (peptide)
# chain: CATCSRHKRRAGNASASA
# Biological target: furin, P09958
# Sequence (P09958 whole entry): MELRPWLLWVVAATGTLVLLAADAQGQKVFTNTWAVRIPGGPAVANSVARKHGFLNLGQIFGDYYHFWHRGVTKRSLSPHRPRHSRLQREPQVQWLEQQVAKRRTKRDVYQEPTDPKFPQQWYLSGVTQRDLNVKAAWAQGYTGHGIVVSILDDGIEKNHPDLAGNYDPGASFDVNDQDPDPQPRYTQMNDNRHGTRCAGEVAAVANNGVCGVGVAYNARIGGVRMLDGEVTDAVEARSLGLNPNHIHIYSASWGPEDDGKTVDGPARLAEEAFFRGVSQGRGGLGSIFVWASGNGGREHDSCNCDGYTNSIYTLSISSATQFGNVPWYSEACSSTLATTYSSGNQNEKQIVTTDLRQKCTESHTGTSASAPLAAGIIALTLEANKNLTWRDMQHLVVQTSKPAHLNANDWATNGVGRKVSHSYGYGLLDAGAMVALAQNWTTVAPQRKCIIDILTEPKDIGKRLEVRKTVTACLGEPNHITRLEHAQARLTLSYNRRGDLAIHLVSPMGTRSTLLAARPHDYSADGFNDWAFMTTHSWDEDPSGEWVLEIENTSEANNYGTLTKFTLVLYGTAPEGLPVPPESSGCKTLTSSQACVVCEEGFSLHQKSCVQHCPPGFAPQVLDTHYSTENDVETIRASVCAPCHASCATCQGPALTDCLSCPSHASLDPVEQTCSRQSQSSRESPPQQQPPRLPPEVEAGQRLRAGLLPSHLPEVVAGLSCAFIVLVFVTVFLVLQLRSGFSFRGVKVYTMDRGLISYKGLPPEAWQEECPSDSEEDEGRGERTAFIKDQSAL
# Assay: furin cleavage Z-score vs untreated control; higher = more cleavage, active = 3.5 or more, inactive = 1 or less, 8 variable residues between constant flanks
# In short: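 Read counts from sequencing released DNA gave abundance for each bead-bound 8-mer peptide–cDNA fusion cut by purified furin over 7.5, 15 or 30 min. The cleavage Z-score compares log counts with furin-free reactions after lowess adjustment and median absolute deviation scaling.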
# 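Also: purified furin at 1:10 enzyme:substrate in 50 mM HEPES pH 7.5.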
Sequence,furin cleavage Z-score (7.5 min),furin cleavage Z-score (15 min),furin cleavage Z-score (30 min)
B1,0.422 (inactive),0.63 (inactive),0.055 (inactive)
B2,1.37,0.655 (inactive),-0.125 (inactive)
B3,-0.105 (inactive),-0.176 (inactive),-0.555 (inactive)
B4,-1.29 (inactive),-2.48 (inactive),-1.24 (inactive)
B5,1.08,-1.61 (inactive),-0.599 (inactive)
B6,1.5,0.596 (inactive),2.46
B7,-0.152 (inactive),1.68,-1.49 (inactive)
B8,9.81 (active),12.1 (active),8.68 (active)
B9,-1.67 (inactive),0.0813 (inactive),0.573 (inactive)
B10,1.39,-0.63 (inactive),0.639 (inactive)
B11,-0.513 (inactive),-1.31 (inactive),-1.06 (inactive)
B12,11.6 (active),11.3 (active),8.54 (active)
B13,9.51 (active),11.2 (active),9.07 (active)
B14,-0.496 (inactive),0.424 (inactive),-0.551 (inactive)
B15,-1.12 (inactive),-0.175 (inactive),0.546 (inactive)
B16,2.62,3.76 (active),2.8
B17,3.53 (active),5.29 (active),5.43 (active)
B18,0.793 (inactive),-0.279 (inactive),0.723 (inactive)
B19,-0.397 (inactive),-0.0879 (inactive),0.628 (inactive)
B20,0.17 (inactive),-0.107 (inactive),-0.819 (inactive)
B21,-0.771 (inactive),-0.551 (inactive),-1.55 (inactive)
B22,-1.04 (inactive),-0.299 (inactive),-0.554 (inactive)
B23,0.376 (inactive),-1.07 (inactive),0.0876 (inactive)
B24,-0.414 (inactive),-0.137 (inactive),-0.18 (inactive)

Sequence,furin cleavage Z-score (7.5 min),furin cleavage Z-score (15 min),furin cleavage Z-score (30 min)
B25,-0.528 (inactive),-0.187 (inactive),-0.341 (inactive)
B26,9.4 (active),9.64 (active),8.71 (active)
B27,12.6 (active),10.5 (active),8.33 (active)
B28,-1.15 (inactive),-0.538 (inactive),-0.285 (inactive)
B29,0.37 (inactive),-0.823 (inactive),-0.407 (inactive)
B30,11.5 (active),10.6 (active),8.09 (active)
B31,-0.389 (inactive),-2.19 (inactive),-0.341 (inactive)
B32,4.87 (active),4.38 (active),5.1 (active)
B33,-0.371 (inactive),-0.615 (inactive),-1.78 (inactive)
B34,-0.678 (inactive),-0.107 (inactive),0.5 (inactive)
B35,-0.496 (inactive),-1.46 (inactive),-0.975 (inactive)
B36,-0.105 (inactive),-0.574 (inactive),0.219 (inactive)
B37,-0.433 (inactive),-0.299 (inactive),-0.909 (inactive)
B38,2,1.1,-0.112 (inactive)
B39,-0.832 (inactive),-0.15 (inactive),2.24
B40,-1.27 (inactive),-0.864 (inactive),-0.253 (inactive)
B41,-0.222 (inactive),2.2,1.03
B42,10.6 (active),10.8 (active),8.12 (active)
B43,8.16 (active),8.31 (active),7.71 (active)
B44,-0.305 (inactive),2.22,0.35 (inactive)
B45,0.136 (inactive),0.864 (inactive),2.02
B46,5.16 (active),6.5 (active),6.69 (active)
B47,4.62 (active),7.75 (active),7.17 (active)
